Bioassay records deposited in PubChem by several laboratories.
DAT uptake mod: changed hDAT dopamine uptake under cocaine IC80, either direction, primary screen, cocaine antagonist project, cell-based, LLC-PK1 hDAT, [14C]-dopamine uptake, MLSMR; AID 449768, 2010; B-score at 10 µM; actives 1.3% (n = 110,000); LLC-PK1 hDAT cells, [14C]-dopamine uptake with cocaine IC80; actives deviate in either direction;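 active = Z score or B-score, a plate-position-corrected score, falls beyond the plate's 99.7% confidence bounds, in either direction; inactive = both scores lie inside the 99.7% bounds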;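 note: scored against the spread of the other compound wells on the same plate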
D1 mod: D1 CRE-luciferase signal change, two-sided – cell-based, HEK293 D1, dopamine EC30, D1 allosteric modulator project, primary screen | B-score at 10 µM | D(1A) dopamine receptor (Homo sapiens), P21728 | dopamine EC30 potentiation; actives deviate in either direction | actives 5.9% (n = 58,000) | AID 641, 2007;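 active = luminescence count or its row- and column-corrected plate score outside the 99.7% band of the plate's sample wells, on either side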
BAP1 inh: inhibitors of BAP1 deubiquitinase, primary screen, biochemical, Ub-AMC fluorescence, kinetic; Ubiquitin carboxyl-terminal hydrolase BAP1 (Homo sapiens), Q92560; recombinant BAP1, Ub-AMC hydrolysis fluorescence kinetic; hits give low values; calls only at 20 µM; actives 0.48% (n = 72,000);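 active = activity remaining at or below 50% of control, provided the compound also passes the data quality filters; inactive = the rest, including low values that fail the filters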;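 note: 100% = DMSO wells rate and 0% = substrate alone blank rate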
BAP1 inh confirm: BAP1 deubiquitinase inhibitors, hit retest, confirmation, orthogonal assay, biochemical, Ub-ethyl ester substrate, HPLC readout | shares compounds with BAP1 inh | purified BAP1, Ub-ethyl ester hydrolysis; hits give low values | % of control activity, % at 20 µM | actives 8% (n = 310);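 active = percent of control activity at or below 60%; inconclusive = HPLC trace unusable from injection failure or solvent front hiding peaks; inactive = the rest, plus ubiquitin peak ratio over a set limit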
An asterisk follows results filed as active. The sample as a whole holds a higher share of hits than the screen did.

Results for CCCCn1c2c(c3ccccc31)CCc1nonc1-2 ?
DAT uptake mod: -0.046; D1 mod: -0.31; BAP1 inh: active; BAP1 inh confirm: 51*

Results for C1CCN(c2nc(N3CCCCC3)nc(N3CCNCC3)n2)CC1 ?
DAT uptake mod: 0.88; D1 mod: -0.048; BAP1 inh: inactive

Results for O=C(NCc1ccco1)c1cc2nc(-c3ccc4c(c3)OCO4)cc(C(F)(F)F)n2n1 ?
DAT uptake mod: 0.11; D1 mod: -0.79; BAP1 inh: active; BAP1 inh confirm: 56*

Results for C=CCc1c(C)c2ccc(OC(C)=O)cc2oc1=O ?
BAP1 inh: inactive

How did CCCCn1c(SCn2nnc3ccccc3c2=O)nc2cc(C(=O)OC)ccc2c1=O do in these assays?
D1 mod: 0.44; BAP1 inh: inactive

How did CCCCN(C)C(=O)CCC(=O)Nc1ccc2nc(N3CCOCC3)cc(C)c2c1 do in these assays?
DAT uptake mod: 2.5; D1 mod: 0.35

What do the screens show for `COC(=O)C1=C(NC(=O)c2ccc(C(C)(C)C)cc2)CCS1`?
BAP1 inh: inactive

How did Cc1ccc(S(=O)(=O)N(C(=O)NC(=O)Nc2cccc(C(F)(F)F)c2)c2ccccc2)cc1 do in these assays?
BAP1 inh: inactive

Results for Cc1ccc(C)c(S(=O)(=O)N2CCC(c3nc4c(nnn4Cc4ccc(F)cc4)c(=O)[nH]3)CC2)c1 ?
DAT uptake mod: 0.0062; D1 mod: 0.007; BAP1 inh: active; BAP1 inh confirm: 135

What do the screens show for `COc1cccc(NC(=O)c2ccccc2-c2nc(-c3ccc(Cl)cc3)no2)c1`?
DAT uptake mod: 0.0012; D1 mod: -0.29; BAP1 inh: active; BAP1 inh confirm: inconclusive

What do the screens show for `Cc1c(N2C(=O)c3ccc4c5c(ccc(c35)C2=O)CC4)c(=O)n(-c2ccccc2)n1C`?
DAT uptake mod: -0.75; D1 mod: 0.3; BAP1 inh: active; BAP1 inh confirm: 65

How did Cc1cc(S(=O)(=O)NC2CCCCC2)ccc1OCC(=O)NCc1ccccn1 do in these assays?
DAT uptake mod: 1.2; D1 mod: -0.032; BAP1 inh: inactive

How did CC1=C(C(=O)OC(C)C)C(c2cccc(Oc3ccccc3)c2)NC(=O)N1 (centres undefined) do in these assays?
BAP1 inh: inactive

Results for CCOC(=O)c1c(-c2cccs2)csc1NC(C)=O ?
DAT uptake mod: 0.21; BAP1 inh: inactive

How did COc1cc(-c2cc(C(F)(F)F)n3ncc(C(=O)N4CCN(Cc5ccccc5)CC4)c3n2)cc(OC)c1OC do in these assays?
BAP1 inh: inactive

Results for c1ccc(Nc2nc(N3CCOCC3)nc(N3CCOCC3)n2)cc1 ?
DAT uptake mod: -0.18; D1 mod: 2.4; BAP1 inh: inactive

What do the screens show for `O=C(NCc1ccccc1)c1c[nH]c2ccc(S(=O)(=O)Nc3ccc4c(c3)OCCO4)cc2c1=O`?
DAT uptake mod: -0.9; D1 mod: 0.65; BAP1 inh: active; BAP1 inh confirm: inconclusive

What do the screens show for `CCC(=O)c1ccc(OCC(O)CN2CCN(S(=O)(=O)N3CCCCC3)CC2)cc1` (centres undefined)?
DAT uptake mod: 0.41; D1 mod: 0.57; BAP1 inh: active; BAP1 inh confirm: 83

How did CCCOc1cccc(C(=O)Nc2cccc(-c3nc4ccc(C)cc4o3)c2)c1 do in these assays?
BAP1 inh: inactive

How did Nn1c(SCc2ccccc2)nnc1-c1ccco1 do in these assays?
DAT uptake mod: 0.013; D1 mod: -0.47; BAP1 inh: inactive

What do the screens show for `O=C(CSc1nc(-c2ccco2)cc(C(F)(F)F)n1)N1CCN(c2ccc(Cl)cc2)CC1`?
DAT uptake mod: 0.67

What do the screens show for `Cc1ccc2c(c1)-c1c(cnn1CC(=O)O)CO2`?
DAT uptake mod: 0.6; D1 mod: 1.5; BAP1 inh: inactive

How did COc1cc(C(=O)N2CCN(c3cccc(C)c3C)CC2)cc(OC)c1OC do in these assays?
DAT uptake mod: -0.46; D1 mod: 1.7; BAP1 inh: inactive

Results for COc1ccc(NC(=O)c2cc3cccc(OC)c3oc2=O)c(OC)c1 ?
BAP1 inh: inactive
